# PubChem BioAssay (NCI)
# This is part of a sample that, as a whole, favours compounds with a hit. Of some 83,000 tested, about 20% had one in any assay.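 Treatment: one concentration, 48 hours, 96-well format. Scoring: percent growth, with anything below 10 considered active.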 A number with no mark means an inactive call. The source made the active and inactive calls.
# Columns and labels:
# Assay in all cases: NCI-60 one-dose screen, 48 h (100 = growth as untreated, 0 = no growth, -100 = all killed)
# Conditions in all cases: 10 µM unless noted
# [1] = test system: NCI-H23 lung
# [2] = test system: NCI-H226 lung
# [3] = test system: NCI-H322M lung
# [4] = test system: HOP-62 NSCLC
# [5] = test system: NCI-H460 lung
# [6] = test system: HOP-92 NSCLC
# [7] = test system: NCI-H522 lung
# [8] = test system: A549/ATCC NSCLC
# [9] = test system: 786-0 renal
# [10] = test system: DU-145 prostate
# [11] = test system: K-562 leukemia
# [12] = test system: MALME-3M melanoma
# [13] = test system: MDA-MB-231 breast
# [14] = test system: RXF 393 renal
# [15] = test system: SF-268 CNS
# [16] = test system: SF-295 CNS
# [17] = test system: SF-539 CNS
# [18] = test system: UACC-257 melanoma
# [19] = test system: M14 melanoma
# [20] = test system: COLO 205 colon
SMILES,growth [1],growth [2],growth [3] [%],growth [4] [%],growth [5],growth [6],growth [7],growth [8],growth [9],growth [10] [%],growth [11],growth [12],growth [13] [%],growth [14],growth [15] [%],growth [16],growth [17],growth [18],growth [19],growth [20] [%]
COC(=O)[C@H](C)NC(=O)[C@@H](OC)[C@@H]1Cc2cc3cc(OC4CC(OC5CC(O)C(O)C(C)O5)C(O)C(C)O4)c(C)c(O)c3c(O)c2C(=O)[C@H]1OC1CC(OC2CC(OC3CC(C)(O)C(O)C(C)O3)C(O)C(C)O2)C(O)C(C)O1 (stereo partly specified),-31.1% (active),-21.5% (active),11.4,13,7.28% (active),3.12% (active),-26% (active),7.05% (active),-4.86% (active),13.2,7.1% (active),-49.3% (active),18.4,-70.3% (active),14.1,3.96% (active),-33.2% (active),-0.386% (active),-23.9% (active),
CCCC(=O)OCC1OC(n2cnc3c(=S)nc[nH]c32)C(OC(=O)CCC)C1OC(=O)CCC (stereo unspecified),29.4%,32.5%,35.4,24.1,54.9%,17.9%,-12.7% (active),83.9%,22.3%,42.1,,51.8%,45.2,,52.5,36.8%,22.1%,,13%,67.3
C/C(=C(/c1ccc(Cl)cc1)c1ccc(OCCN2CCCCC2)cc1)c1ccccc1,76.3%,98.7%,91.4,68.8,74.4%,83.6%,81.4%,57.2%,75.6%,97.6,13.2%,76.9%,80.2,84.7%,90.5,83.8%,69.6%,80.3%,67.1%,
COC(=O)c1[nH]cnc1/N=N/N(C)CCO,96.3%,101%,108,97.4,105%,128%,92%,109%,93.5%,110,,119%,118,,93,112%,95%,,101%,120
CCN(CCCOc1ccc2c(Nc3cc(CC(=O)Nc4cccc(F)c4)[nH]n3)ncnc2c1)CCOP(=O)(O)O,73.4%,93.8%,68.5,56.7,45%,87.6%,44%,44.1%,86.5%,88.5,48.4%,31.9%,79.5,96.7%,76,73.5%,48.8%,49.9%,45.1%,
Cc1ccc(-c2nc3ccc(Cl)cn3c2NC2CCCCC2)o1,81.3%,84.5%,93.1,87,97.6%,73.1%,57.3%,79.5%,87.8%,104,74.5%,,84.7,83.1%,80,91.3%,95.4%,,101%,79.6
N#Cc1c(-c2ccc(C(F)(F)F)cc2)cc(NCC2CCS(=O)(=O)CC2)n2c1nc1ccccc12,88.8%,93.7%,100,86.4,96.8%,80.9%,64.5%,77%,84.6%,106,90%,,56.2,72.6%,82.4,88.2%,82%,,99.2%,96.6
COc1cc2c(Oc3ccc4[nH]c(C)cc4c3F)ncnc2cc1OCCCN1CCCC1,84%,57.3%,93,79.8,96.7%,95.9%,88.3%,84.5%,84.6%,96.8,71.2%,101%,104,74.7%,72.2,97.7%,45.2%,98.8%,92.8%,
